Measured values reported in PubChem BioAssay (NCI).
Compounds without any hit were thinned out: in the full panel of roughly 83,000, 20% have a hit.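 Single-concentration screen, 48 h exposure, 96-well plates. Endpoint: percent growth. Below 10 = active.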 The source made the active and inactive calls.

Experiments:
Experiment in all cases: NCI-60 one-dose screen, 48 h (100 = growth as untreated, 0 = no growth, -100 = all killed)
Details in all cases: 10 µM unless noted
T-47D breast = tested on: T-47D breast
BT-549 breast = tested on: BT-549 breast
MDA-MB-435 melanoma = tested on: MDA-MB-435 melanoma
SW-620 colon = tested on: SW-620 colon
MCF7 breast = tested on: MCF7 breast
HCT-116 colon = tested on: HCT-116 colon
HCC-2998 colon = tested on: HCC-2998 colon
KM12 colon = tested on: KM12 colon

Measured: growth

COc1ccc(-c2nn(-c3ccccc3)cc2/C=C/C(=O)NNC(=O)Nc2ccc(C)cc2)cc1
inactive: T-47D breast 92.3% | BT-549 breast 114% | MDA-MB-435 melanoma 99.9% | SW-620 colon 95.1% | MCF7 breast 91.9% | HCT-116 colon 77.7% | HCC-2998 colon 96.7% | KM12 colon 101%

COc1ccc2c(c1)c(/C(O)=C1\COC(=O)C1=O)cn2Cc1ccc(F)cc1
inactive: T-47D breast 114% | BT-549 breast 110% | MDA-MB-435 melanoma 109% | SW-620 colon 101% | MCF7 breast 107% | HCT-116 colon 104% | HCC-2998 colon 108% | KM12 colon 109%

O=S(=O)(Oc1ccc(Br)cc1)c1ccc(Cl)cc1
inactive: T-47D breast 88.5% | BT-549 breast 99.8% | MDA-MB-435 melanoma 104% | SW-620 colon 102% | MCF7 breast 91.7% | HCT-116 colon 98.6% | HCC-2998 colon 83.2% | KM12 colon 99.3%

CC[C@]12C=CCN3CC[C@@]4(c5ccc(OC)cc5N(C)[C@H]4[C@@](O)(C(=O)OC)[C@@H]1OC(=O)CCC[P+](c1ccccc1)(c1ccccc1)c1ccccc1)[C@@H]32
active: T-47D breast 1.08% | MDA-MB-435 melanoma -21.6% | MCF7 breast -3.34% | HCT-116 colon 8.72% | HCC-2998 colon -22.5% | KM12 colon -27.2%
inactive: BT-549 breast 11% | SW-620 colon 17.4%

C=C(c1ccc(OC)c(/C=C/C(=O)c2ccc3c(c2)OCO3)c1)c1cc(OC)c(OC)c(OC)c1
inactive: BT-549 breast 12.7% | MDA-MB-435 melanoma 23.2% | MCF7 breast 16.1%
active: T-47D breast 8.67% | SW-620 colon 5.67% | HCT-116 colon 2.56% | HCC-2998 colon 9.86% | KM12 colon 4.46%

O=[N+]([O-])c1ccc(-c2cn3nc(-c4c[nH]c5ccccc45)sc3n2)cc1
inactive: T-47D breast 64.8% | BT-549 breast 99.5% | MDA-MB-435 melanoma 107% | SW-620 colon 99.9% | MCF7 breast 79.5% | HCT-116 colon 90.8% | HCC-2998 colon 86.1% | KM12 colon 83.2%

CCOC(=O)c1cc(C(=O)c2cc(OC)c(OC)c(OC)c2)n2ccccc12
active: MDA-MB-435 melanoma -41.8%
inactive: T-47D breast 47.5% | BT-549 breast 40% | SW-620 colon 29.8% | MCF7 breast 23.7% | HCT-116 colon 18.9% | HCC-2998 colon 39.4% | KM12 colon 25.2%

O=C1NC(=O)/C(=C/c2c(-c3ccccc3)nc3sc(COc4ccccc4)nn23)S1
inactive: T-47D breast 89.4% | BT-549 breast 92.8% | MDA-MB-435 melanoma 102% | SW-620 colon 105% | MCF7 breast 83.5% | HCT-116 colon 89.3% | HCC-2998 colon 107% | KM12 colon 100%

CN1C(=O)/C(=C/c2ccc(C(=O)Nc3ncc(Cc4cccc(Cl)c4)s3)cc2)SC1=S
active: MDA-MB-435 melanoma 5.05%
inactive: T-47D breast 42.7% | BT-549 breast 57% | SW-620 colon 37.4% | MCF7 breast 46% | HCT-116 colon 47.5% | HCC-2998 colon 59.2% | KM12 colon 33.5%

CCCCCCCCCCCCCCCCCC1=NC(C)(C)CN1CC(C)O (stereo not given)
active: SW-620 colon 3.6% | HCT-116 colon 7.84%
inactive: T-47D breast 72.6% | BT-549 breast 101% | MDA-MB-435 melanoma 50.9% | MCF7 breast 42.4% | HCC-2998 colon 75.3% | KM12 colon 44.1%

COC(=O)N1CC(Oc2ccccn2)C2CC1c1ccccc1O2 (stereo not given)
inactive: T-47D breast 99.9% | BT-549 breast 99.5% | MDA-MB-435 melanoma 105% | SW-620 colon 102% | MCF7 breast 102% | HCT-116 colon 97.2% | HCC-2998 colon 104% | KM12 colon 107%

CS(=O)(=O)c1ccc(NC(=O)c2ccccc2)nc1
inactive: T-47D breast 98.9% | BT-549 breast 105% | MDA-MB-435 melanoma 111% | SW-620 colon 100% | MCF7 breast 101% | HCT-116 colon 95.3% | HCC-2998 colon 107% | KM12 colon 107%

O=C1c2ccccc2C(=O)c2c1c(C(=O)NCc1ccccc1)c1ccccn21
inactive: T-47D breast 103% | BT-549 breast 101% | MDA-MB-435 melanoma 103% | SW-620 colon 94.2% | MCF7 breast 79% | HCT-116 colon 97.1% | HCC-2998 colon 99.9% | KM12 colon 101%

CCN(CC)Cc1cc(Nc2ccnc3cc(Cl)ccc23)ccc1O
inactive: T-47D breast 100% | BT-549 breast 95.5% | MDA-MB-435 melanoma 97.8% | SW-620 colon 88.4% | MCF7 breast 86.9% | HCT-116 colon 79.7% | HCC-2998 colon 93.2% | KM12 colon 87.7%

COc1ccc(/C=C2\CN(C(=O)C(Cl)Cl)C/C(=C\c3ccc(OC)cc3)C2=O)cc1
active: T-47D breast 2.86% | BT-549 breast -19.3% | MDA-MB-435 melanoma -37.4% | SW-620 colon -41.5% | MCF7 breast -28.5% | HCT-116 colon -70.2% | HCC-2998 colon -77% | KM12 colon -70.3%

Cc1cccc(N2CCC(=O)NC2=S)c1
inactive: T-47D breast 105% | BT-549 breast 104% | MDA-MB-435 melanoma 106% | SW-620 colon 103% | MCF7 breast 97.1% | HCT-116 colon 93.2% | HCC-2998 colon 95.4% | KM12 colon 107%

Cc1nc2c(c(=O)[nH]1)C(c1ccccc1)c1ccc3ccccc3c1O2 (stereo not given)
inactive: T-47D breast 39.1% | BT-549 breast 34.1% | SW-620 colon 20.9% | MCF7 breast 11.4% | HCT-116 colon 21.3% | HCC-2998 colon 56.6% | KM12 colon 26.2%
active: MDA-MB-435 melanoma -16.2%

COc1cc(/C=C/C(=O)/C=C(O)/C=C/c2ccc(OC(=O)C34CC5CC(CC(C5)C3)C4)c(OC)c2)ccc1OC(=O)C12CC3CC(CC(C3)C1)C2
inactive: T-47D breast 97.9% | BT-549 breast 104% | MDA-MB-435 melanoma 106% | SW-620 colon 98.4% | MCF7 breast 98.5% | HCT-116 colon 89.9% | HCC-2998 colon 106% | KM12 colon 113%

Cc1c2cccnc2c(C)c2c1c1cc(CO)ccc1n2C
active: MCF7 breast 6.87% | HCT-116 colon 6.95%
inactive: T-47D breast 17% | BT-549 breast 35% | MDA-MB-435 melanoma 22.6% | SW-620 colon 15.8% | HCC-2998 colon 34.7% | KM12 colon 31.1%

C#Cc1cccc(Nc2nc(C)nc3cc(NC(=O)CCl)ccc23)c1
active: T-47D breast -55.3% | BT-549 breast -71.2% | MDA-MB-435 melanoma -51.1% | SW-620 colon -63.6% | MCF7 breast -68% | HCT-116 colon -65.2% | HCC-2998 colon -88.1% | KM12 colon -73.7%

CCCCCCCC/C=C\CCCCCCCCOc1ccc(CC(=O)NCC[N+]2(C)CCOCC2)cc1
inactive: T-47D breast 84.2% | BT-549 breast 78.1% | MDA-MB-435 melanoma 89.1% | SW-620 colon 81.2% | MCF7 breast 81.7% | HCT-116 colon 73.8% | HCC-2998 colon 56.2% | KM12 colon 51.3%

Nc1nc(N)c(N=Nc2ccccc2)c(-c2ccccc2)n1
inactive: T-47D breast 10.2% | BT-549 breast 47% | MDA-MB-435 melanoma 73.1% | SW-620 colon 86.3% | MCF7 breast 19.4% | HCT-116 colon 69.7% | HCC-2998 colon 76.4% | KM12 colon 33.4%

N#Cc1cncc(-c2ccc3ncnc(Nc4cccc(Cl)c4)c3c2)c1
inactive: T-47D breast 56.4% | BT-549 breast 69.7% | MDA-MB-435 melanoma 93.4% | SW-620 colon 97.6% | MCF7 breast 75.9% | HCT-116 colon 36.6% | HCC-2998 colon 88.4% | KM12 colon 90.2%

Cc1n[nH]c2ccc(Br)cc2c1=O
inactive: T-47D breast 94.6% | BT-549 breast 95.7% | MDA-MB-435 melanoma 107% | SW-620 colon 113% | MCF7 breast 108% | HCT-116 colon 98.7% | HCC-2998 colon 107% | KM12 colon 95.9%

N=C(N)c1ccc(-c2ccc(-c3ccccc3)s2)cc1
active: SW-620 colon -46.2% | HCT-116 colon -55.1% | HCC-2998 colon -27.7% | KM12 colon -7.55%
inactive: T-47D breast 44.5% | BT-549 breast 90.6% | MDA-MB-435 melanoma 12% | MCF7 breast 13.8%

Cn1c2c(c3ccc(Cl)c(Cl)c31)C(C#N)C(C)(C)NC2=O (stereo not given)
inactive: T-47D breast 74.2% | BT-549 breast 88.1% | MDA-MB-435 melanoma 80.9% | SW-620 colon 67.5% | MCF7 breast 95.3% | HCT-116 colon 76.9% | HCC-2998 colon 91.8% | KM12 colon 91.9%

CN(C)CCCC1(c2ccc(F)cc2)OCc2cc(-c3ccc4cc[nH]c4c3)ccc21 (stereo not given)
inactive: T-47D breast 75.8% | BT-549 breast 87.7% | MDA-MB-435 melanoma 14.7% | SW-620 colon 17.2%
active: MCF7 breast -4.23% | HCT-116 colon -12.2% | HCC-2998 colon -61.6% | KM12 colon 0.464%

CCOC(=O)/C=C1\S/C(=N\Nc2cc(=O)[nH]c3ccccc23)N(c2ccccc2)C1=O
inactive: T-47D breast 94.6% | BT-549 breast 98.4% | MDA-MB-435 melanoma 106% | SW-620 colon 101% | MCF7 breast 91.5% | HCT-116 colon 98.5% | HCC-2998 colon 110% | KM12 colon 101%

CCOC(=O)C(Cc1ccc(OC)cc1)C(=O)OCC
inactive: T-47D breast 20.7% | MDA-MB-435 melanoma 14.7% | SW-620 colon 35.1% | MCF7 breast 17.1% | HCT-116 colon 17.8% | HCC-2998 colon 55.5%
active: BT-549 breast -9.62% | KM12 colon 7.78%

CCN1C(=O)N(CC)C2Nn3c(s/c(=C\c4ccccc4Br)c3=O)=NC21 (stereo not given)
inactive: T-47D breast 62.1% | BT-549 breast 19% | SW-620 colon 17.4% | MCF7 breast 16.7% | HCT-116 colon 11.2% | HCC-2998 colon 24.4%
active: MDA-MB-435 melanoma -62.1% | KM12 colon 7.48%
